LMP1 NFkB inh = inhibitors of Epstein-Barr LMP1-induced NF-kappaB reporter | LMP1-induced NF-kappaB luciferase reporter cells, luminescence | inhibition, % at 12.5 µM | hit rate 0.69% among 350,000 | AID 504558; in the data active = inhibition above about 41%;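 note: 0% = neutral control wells and 100% = reference inhibitor control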
Peg3 promoter = Peg3 promoter activity inhibition; HeLa PEG-Prom luciferase reporter, luminescence, overnight; inhibition, % at 20 µM; hit rate 1.7% among 360,000; AID 588405;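 active = inhibition of at least 50% at 20 µM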
PAX8 reporter = inhibitors of PAX8 transcriptional activity in RMG-I cells; RMG-I TPO-luciferase reporter, SteadyGlo, 24 h; inhibition, % at 12.6 µM; hit rate 1.2% among 360,000; AID 652154;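 active = mean replicate inhibition at least 60% with every replicate also reaching 60%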;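 note: luciferase light reporting Pax8 driven TPO promoter activity; plate controls were median of neutral control wells for no effect and mitoxantrone controls for full effect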
TRPM1 prom inh = inhibitors of MITF-driven TRPM1 promoter in melanoma cells; SK-MEL-5 TRPM1 promoter luciferase, 24 h; inhibition, % at 12.5 µM; hit rate 0.83% among 330,000;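 active = mean inhibition across replicates of 60% or more, whatever share of single replicates reaches that level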
Shn3 3UTR inh = inhibitors of Schnurri-3 3'UTR reporter in osteoblasts | Clone20 osteoblast Shn3 3'UTR firefly luciferase, 24 h | inhibition, % at 12.5 µM | hit rate 0.52% among 360,000 | AID 588674;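 active = mean inhibition of at least 75% with every replicate also reaching 75%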;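 note: 0% = median of neutral control wells and 100% = pilot-screen positive control compound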
HIF-2a inh = HIF-2a inhibition | 786-0 RCC cells HIF-2a reporter, luciferase luminescence, overnight | inhibition, % at 18.8 µM | hit rate 0.72% among 360,000 | AID 624352;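 active = inhibition of the luminescence signal of 40% or more relative to plate controls, in a single-dose primary screen at 18.75 µM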
* hit, by the source's call; u = inconclusive; x = not tested or not shown; ! = not confirmed by another sample. Hits are enriched below; roughly 2.8% of the tested compounds scored in any of these assays.

SMILES	LMP1 NFkB inh	Peg3 promoter	PAX8 reporter	TRPM1 prom inh	Shn3 3UTR inh	HIF-2a inh
COc1ccc(NC(=O)Cn2nnc(C(=O)NCc3ccccc3)c2N)c(OC)c1	64*	19	30	-3	4	14
C[C@H](CO)N1C[C@H](C)[C@H](CN(C)C(=O)Nc2ccccc2)Oc2c(NC(=O)NC3CCCCC3)cccc2C1=O	x	x	8	x	x	x
CCCN(C)C[C@H]1OCc2cn(nn2)CCCC(=O)N([C@@H](C)CO)C[C@H]1C	x	x	-6	x	x	x
O=C(N[C@H]1CC[C@H](CC(=O)N2CCc3ccccc3C2)O[C@H]1CO)C1CC1	x	x	-24	x	x	x
COc1cccc(S(=O)(=O)NCC(=O)Nc2ccc(C(C)(C)C)cc2)c1	-6	17	88*	10	9	15
O=C1C(Cl)=C(NC(=O)c2ccccc2)C(=O)C(Cl)=C1NC(=O)c1ccccc1	-1	103*	80*	48	16	72*
CCc1ccc(-c2cc(C)no2)cc1S(=O)(=O)NCCCN1CCN(c2ccccc2)CC1	3	31	61*	18	57	13
Cn1cccc1C(=O)NNC(=O)COc1ccc(C#N)cc1	-2	74*	4	-1	-2	5
COc1cccc(N2CCN(C(=O)c3ccc(CS(=O)c4ccc(C)cc4)o3)CC2)c1 (stereo not given)	12	-14	66*	6	31	16
O=C(CN1C(=O)S/C(=C/c2cccs2)C1=O)N1CCCC1	-13	-17	-12	-5	-3	-40
CC(C)C(=O)NC(c1ccccc1)c1cc([N+](=O)[O-])c2cccnc2c1O (stereo not given)	16	45	x	-3	17	17
O=C(Nc1ccccc1NC(=O)c1c(F)c(F)c(F)c(F)c1F)c1c(F)c(F)c(F)c(F)c1F	6	68*	9	13	18	14
C[C@@H]1CN([C@@H](C)CO)C(=O)c2cc(NC(=O)Cc3ccccc3)ccc2O[C@@H](C)CCCCO[C@@H]1CN(C)S(=O)(=O)c1ccccc1	x	x	-23	x	x	x
C[C@@H]1CCCCO[C@H](CN(C)S(=O)(=O)c2ccc(Cl)cc2)[C@@H](C)CN([C@@H](C)CO)C(=O)c2cc(NC(=O)CCC(F)(F)F)ccc2O1	x	x	93*	x	x	x
FC(F)(F)c1cccc(NC(=S)NC(c2ccccc2)c2ccccc2)c1	-11	50*	3	18	u	10
C[C@H]1CCCCO[C@H](CN(C)Cc2ccc(C(F)(F)F)cc2)[C@@H](C)CN([C@@H](C)CO)C(=O)c2cc(NC(=O)NC3CCCCC3)ccc2O1	x	x	10	x	x	x
CCCCCOc1ccc(C(=O)C(c2ccccc2)N2CCOCC2)cc1 (stereo not given)	6	26	24	7	11	23
CCS(=O)(=O)NCC[C@H]1CC[C@H](NS(=O)(=O)c2cccc(Cl)c2)[C@H](CO)O1	x	x	-5	x	x	x
O=C(Nc1nnc(SCc2ccc(F)cc2)s1)c1ccccn1	45*	65*	17	1	77	-92
O=[N+]([O-])c1ccc2c(c1)/C(=N\O)c1ccccc1-2	5	-36	1	-5	1	-38
C[C@@H]1CN([C@@H](C)CO)C(=O)c2cc(NS(=O)(=O)c3ccc(Cl)cc3)ccc2O[C@H]1CN(C)S(=O)(=O)c1cccs1	x	x	12	x	x	x
CCc1ccccc1N(CC(=O)N1CCCC1)S(C)(=O)=O	9	3	1	-14	-5	24
Cc1ccc(S(=O)(=O)Nc2ccc3c(c2)C(=O)N([C@@H](C)CO)C[C@H](C)[C@H](CN(C)Cc2ccc(C(F)(F)F)cc2)OCCCC[C@@H](C)O3)cc1	x	x	102*	x	x	x
CC(=O)Nc1cccc(C(=O)/C=C/c2ccc(F)cc2)c1	0	107*	35	-7	-2	-27
Cc1nc(SCC(=O)Nc2ccc(CN3CCCC3)cc2)c2c(C)c(C)sc2n1	-13	85*	6	77*	-4	6
SMILES	LMP1 NFkB inh	Peg3 promoter	PAX8 reporter	TRPM1 prom inh	Shn3 3UTR inh	HIF-2a inh
COc1ccc(NC(=O)N(C)C[C@H]2Oc3ncc(-c4cccnc4)cc3C(=O)N([C@@H](C)CO)C[C@@H]2C)cc1	x	x	8	x	x	x
C[C@@H]1CN([C@H](C)CO)C(=O)c2cc(NC(=O)Nc3ccccc3)ccc2O[C@@H](C)CCCCO[C@@H]1CN(C)Cc1ccc(Cl)c(Cl)c1	x	x	86*	x	x	x
CN1CCN(c2ccc(NC(=O)COc3cccc4ccccc34)cc2)CC1	4	-42	5	2	18	-45
COC(=O)CCC(=O)Nc1cc(Cl)cc(Cl)c1	-7	23	70*	2	3	4
CCCCN(CC)CCNC(=O)c1nn(-c2ccc(OC)cc2)c(=O)c2c1c1ccccc1n2C	-26	19	1	-1	5	15
CCOc1cc(/C=N/NC(=O)c2ccccc2-n2cccc2)ccc1O	71*	25	17	-2	80	10
CC(=O)N1c2ccc(S(=O)(=O)N3CCC(C(=O)Nc4cccc(F)c4)CC3)cc2CC1C (stereo not given)	1	8	17	13	86*	19
Cc1nc(SCC(=O)c2cccc([N+](=O)[O-])c2)n[nH]1	55*	-8	x	5	9	7
COc1ccc(S(=O)(=O)N(C)C[C@@H]2Oc3ccc(N(C)C)cc3CC(=O)N([C@H](C)CO)C[C@H]2C)cc1	x	x	-2	x	x	x
Oc1ccc(-c2csc(Nc3cccc4ccccc34)n2)cc1O	-4	-6	12	-10	87*	-14
Nc1nc(=S)c2[nH]cnc2[nH]1	85*	63*	94*	78*	-4	13
NCCCS(=O)(=O)O	54*!	-6	-15	-2	-19	9
CCCn1c(=O)n(C)c(=O)c2c(SCC(=O)NC34CC5CC(CC(C5)C3)C4)nc(CC(C)C)nc21	-39	27	5	68*	0	31
Cc1ccc(-c2cc(NC=O)c3ncc(-c4cnn(C)c4)n3c2)cc1	x	40	35	x	21	-41
O=C(C[n+]1cc(-c2ccccc2)n2c1CCC2)c1cccs1	-1	0	23	12	2	7
C[C@@H]1CN([C@@H](C)CO)S(=O)(=O)c2ccc(C#CC3(O)CCCC3)cc2O[C@@H]1CN(C)C(=O)c1cccnc1	x	x	1	x	x	x
COc1ccc(/C=C(/C#N)C(=O)NC2CCCCC2)cc1Br	15	-4	x	2	19	9
COc1ccc(-n2c(-c3ccccc3)nnc2-c2ccc(Cl)cc2)cc1	-5	36	3	-2	-2	24
O=C(Nc1cccc(Cl)c1)N[C@H]1CC[C@@H](CCNC(=O)C2CCCCC2)O[C@@H]1CO	x	x	11	x	x	x
Cc1noc(C)c1NC(=O)N(C)C[C@@H]1Oc2ccc(NC(=O)CCC(F)(F)F)cc2CC(=O)N([C@@H](C)CO)C[C@H]1C	x	x	-3	x	x	x
